The values below come from PubChem BioAssay AID504690 (Sanford-Burnham Center for Chemical Genomics, 2011).

The structures appear in SMILES notation. Among all 350,000 compounds or so, about 2,700 (0.77%) were called active.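 How the source made its calls: active means inhibition reaching at least a set limit at 20 µM in the primary screen (cut at about 59% in these data); inactive means the rest.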 What follows is part of a selection rich in actives, with near analogues and random picks from the rest.

In the experiment the test system is glucose-6-phosphate dehydrogenase-6-phosphogluconolactonase (Plasmodium falciparum 3D7). In words: PfG6PD enzyme inhibitors, primary screen, biochemical, fluorescence intensity, uHTS (AID 504690).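 Further: 0% = DMSO wells with substrate and 100% = DMSO wells lacking glucose-6-phosphate.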 Particulars: PfGluPho enzyme, NADPH resazurin-diaphorase fluorescence; at 20 µM; active compounds read high. (In general: Alamar Blue is a resazurin reagent that responds to reducing activity.)
One may read the inhibition as the drop in the measured response relative to a control, in per cent. `CCOC(=O)c1c(C)[nH]c(C)c1C(=O)CSc1nc(N)cc(N)n1`: the inhibition was 9.63% (inactive).

Consider `C[C@@H]1CCCCO[C@H](CN(C)Cc2ccccc2)[C@@H](C)CN([C@H](C)CO)C(=O)c2cc(NS(=O)(=O)c3ccc(Cl)cc3)ccc2O1`, for which the inhibition is 36.3% (inactive).

As for `COC(=O)C1(CCSC)NC(c2ccc(OC)cc2OC)C2C(=O)N(c3cccc(C(C)=O)c3)C(=O)C21` (stereo not given), the inhibition is -2.47% (inactive).

Take `Cc1ccc2oc(=O)ccc2c1`: the inhibition is -9.67% (inactive).

Turning to `O=C(c1ccc(S(=O)(=O)N2CCCC2)cc1)N1CCN(c2ccccc2F)CC1`, the inhibition was 7.54% (inactive).

For `Cn1c(N)cc(=O)n(C)c1=S`, the inhibition is -4.84% (inactive).

With `CC(=O)N1CC[n+]2c(-c3ccc([N+](=O)[O-])cc3)csc21`, the inhibition was 60.6% (active).

Consider `CCc1cccc(NC(=S)N(CCN(C)C)C2CCN(C(C)C)CC2)c1`, for which the inhibition was -1.59% (inactive).

`CC(Oc1ccc(F)cc1)C(=O)N1CCN(c2ncccn2)CC1` (stereo not given): the inhibition was 8.63% (inactive).

Consider `Cc1cccc(OCC(=O)NCC(=O)N/N=C/c2ccc(N(C)C)cc2)c1`, for which the inhibition is 17.1% (inactive).

Take `COc1ccc(CCN=C2SCC(=O)N2Cc2ccccc2)cc1OC`: the inhibition was -8.19% (inactive).

With `COc1ccc(NC(=O)c2sc(N3CCOCC3)nc2-c2ccccc2)c(OC)c1`, the inhibition is 7.35% (inactive).

As to `O=C1CSC(=S)N1/N=C/c1ccc(O)c([N+](=O)[O-])c1`, the inhibition is 18.4% (inactive).

Regarding `CC1CCC2(CC1)NC(=O)N(CC(=O)c1ccc3c(c1)OCO3)C2=O` (stereo not given), the inhibition was 6.6% (inactive).

Take `O=C(Nc1ccc(S(=O)(=O)N2CCOCC2)cc1)c1ccc2ncsc2c1`: the inhibition is 72.8% (active).

As to `COC(=O)CCCC1=CC2=CC(=O)C(C)(OC(=O)c3cccs3)C(=O)C2=CN1CC(C)C` (stereo not given), the inhibition was 61.6% (active).

`Cc1ccc2c(c1)N(CC(=O)NCC1CCCO1)C(=O)CO2` (stereo not given): the inhibition is 0.68% (inactive).

As to `CC1CCCC(N2CCN(C(=O)c3ccc(F)cc3)CC2)C1` (stereo not given), the inhibition was 12.6% (inactive).

Turning to `CC(NC(=S)Nc1ccc(S(N)(=O)=O)cc1)c1ccc2c(c1)OCO2` (stereo not given), the inhibition is -1.17% (inactive).

Consider `O=C(NC1=CC(=O)c2ccccc2C1=O)c1ccccc1`, for which the inhibition is 80.4% (active).

On to `CN(C)C(=O)N=NC(=O)N(C)C`, for which the inhibition was 62.4% (active).

As to `COC(=O)c1ccc(OCC(=O)NC(C)(C)C)cc1`, the inhibition is 3.26% (inactive).

Turning to `COc1cc2c(cc1OC)C(C(=O)NCc1ccco1)C1c3ccccc3CCN1C2=O` (stereo not given), the inhibition is 0.17% (inactive).

With `COc1ccccc1OCCC(=O)OCC(=O)NCc1ccccc1`, the inhibition is 9.79% (inactive).

Take `CC1(OC(=O)CCc2ccccc2)C(=O)C=C2C=C(c3ccc(C#N)cc3)N(CCc3ccccn3)C=C2C1=O` (stereo not given): the inhibition is 44.1% (inactive).

Consider `CCc1cccc2c3c([nH]c12)C(CC)(CC(=O)O)OCC3` (stereo not given), for which the inhibition was -16.9% (inactive).

Consider `CCc1ccc2oc(-c3ccc(N)cc3)nc2c1`, for which the inhibition is 16.4% (inactive).

Regarding `CS(=O)(=O)Nc1cccc(-c2cn3ccccc3n2)c1`, the inhibition was -10.9% (inactive).

Regarding `COc1ccc(C(=O)NCc2nnc(SCCOc3ccccc3)n2C)cc1`, the inhibition is -13% (inactive).

`CC(C)NC(=O)/C(C#N)=C\c1ccc(N(C)C)c(Br)c1`: the inhibition is -1.04% (inactive).

Regarding `Cc1noc(C)c1CSc1nc2cc(S(=O)(=O)N3CCOCC3)ccc2o1`, the inhibition was 46.6% (inactive).

Take `COc1ccccc1-n1c(=S)[nH]c2c(sc(=S)n2-c2ccc(C)cc2C)c1=O`: the inhibition was 78.9% (active).

Take `Fc1ccc(/C=N/n2c(COc3ccccc3)n[nH]c2=S)cc1`: the inhibition was 27.2% (inactive).

For `COc1cc(C=NNC(=O)c2cccnc2)ccc1OC(=O)c1ccccc1F`, the inhibition was 0.22% (inactive).

In the case of `Cc1ccc(C(O)P(=O)(OC(C)C)c2ccc(N(C)C)cc2)cc1` (stereo not given), the inhibition is -15% (inactive).

For `C[n+]1cccc(C(=O)O)c1`, the inhibition was -8.19% (inactive).

For the compound `O=C(COC(=O)Cc1ccc(F)cc1)Nc1cc(S(=O)(=O)N2CCOCC2)ccc1N1CCCC1`, the inhibition is -0.28% (inactive).

On to `Cc1cc(=O)n2[nH]c(-c3sccc3-n3c(C)ccc3C)cc2n1`, for which the inhibition is 10.7% (inactive).

Consider `COc1ccc(C(=O)Nc2ccccc2C(=O)N/N=C/c2ccc(O)c(OC)c2)cc1`, for which the inhibition was 63.8% (active).

As for `CC1(c2ccc3ccccc3c2)NC(=O)NC1=O` (stereo not given), the inhibition was 18.9% (inactive).

In the case of `COCCNC(=O)CSc1nc(N)c(NC(=O)c2ccco2)c(=O)[nH]1`, the inhibition was 3.96% (inactive).

For `Cc1ccc(S(=O)(=O)N2CCCCC2)cc1C(=O)N1CCN(CCO)CC1`, the inhibition is -1.65% (inactive).

For the compound `COc1ccc(Cl)cc1NC(=O)CCS(=O)(=O)c1ccc(Br)cc1`, the inhibition is 43% (inactive).

In the case of `Cc1cc(N)n2nc(-c3ccc(C(C)(C)C)cc3)cc2n1`, the inhibition was 84.5% (active).

Regarding `CCOc1ccc(NS(=O)(=O)c2ccc(Cl)c(C(=O)N(C)Cc3cccnc3)c2)cc1`, the inhibition is -26.1% (inactive).

As for `COc1ccc(CN2CCCC(C(=O)N3CCCCC3)C2)cc1` (stereo not given), the inhibition was 0.72% (inactive).

Regarding `COc1ccccc1C(=O)N1CCNC(=O)C1CC(=O)Nc1ccc(Cl)cc1` (stereo not given), the inhibition was -0.83% (inactive).

For `Nc1ccc(-c2nnc(-c3ccc(-c4ccccc4)cc3)o2)cc1`, the inhibition was 64% (active).

As to `CN1CCN(NC(=O)c2ccc(S(=O)(=O)N3CCCCCC3)cc2)CC1`, the inhibition is 5.23% (inactive).

As to `CCN(CC)S(=O)(=O)c1cccc(-c2n[nH]c(=S)n2/N=C/c2ccc(C(=O)OC)cc2)c1`, the inhibition is 13.1% (inactive).

For the compound `O=[N+]([O-])c1c(NCCO)cc(Sc2nc3ccccc3s2)c2nonc12`, the inhibition is 89.2% (active).

In the case of `NC(=O)C1=C[C@@H](c2ccc3c(c2)OCO3)C[C@@H](OCCCCO)O1`, the inhibition is 17.6% (inactive).

For `C=CCNC(=O)c1sc(SC)cc1-c1ccc(Cl)cc1`, the inhibition was 9.14% (inactive).

Turning to `COc1ccccc1Cn1c(C)nnc1-c1cnn(C)c1N`, the inhibition was -9.47% (inactive).

On to `C=C(C)CNC(=S)N/N=C/c1ccccc1OCC(=O)O`, for which the inhibition was 3.17% (inactive).

`CC(C)(C)c1nnc(NC(=O)C2c3ccccc3Oc3ccccc32)s1`: the inhibition is 77.4% (active).

With `O=C(COC(=O)/C(=C/c1cccs1)c1cccs1)NCc1ccccc1Cl`, the inhibition was -3.87% (inactive).

`O=C(c1ccc(NS(=O)(=O)c2ccc3[nH]c(=O)[nH]c3c2)cc1)N1CCCCC1`: the inhibition was -7.11% (inactive).

In the case of `Fc1ccc(OCc2nn3c(Cn4nnc5ccccc54)nnc3s2)cc1`, the inhibition was 57.3% (inactive).

For `O=C1/C(=C\c2ccc([N+](=O)[O-])cc2)CS(=O)(=O)C/C1=C/c1ccc([N+](=O)[O-])cc1`, the inhibition was 77.6% (active).

Consider `COc1cccc(C(=O)Nc2c3c(nn2-c2cccc(C)c2C)CS(=O)(=O)C3)c1OC`, for which the inhibition is 8.42% (inactive).

Consider `Cc1ccc(OS(=O)(=O)c2ccc(-c3csc(C)n3)s2)c(C)c1`, for which the inhibition is 17.7% (inactive).

For the compound `O=c1oc2ccccc2cc1-c1cn(-c2ccccc2)c(=S)[nH]1`, the inhibition is 64% (active).

Take `O=C(NCc1cccnc1)c1ccc(CS(=O)(=O)c2ccc(Br)cc2)o1`: the inhibition was -4.96% (inactive).

Regarding `CCN1CCCC1CNC(=O)c1ccc2c(c1)NC(=O)/C(=C\c1ccccc1F)S2` (stereo not given), the inhibition is 127% (active).

Take `O=C(O)/C=C\C(=O)Nc1ccc(OCc2ccccc2)cc1`: the inhibition is -24.5% (inactive).

As to `S=C(c1ccc(-c2ccccc2)o1)N1CCCCC1`, the inhibition is 52.2% (inactive).

For the compound `CC(C)(C)NC(=O)NC(=O)COC(=O)C1c2ccccc2Oc2ccccc21`, the inhibition was -18.1% (inactive).

Consider `FC(F)(F)c1ccc2c3n(nc2c1)CCN=C3c1ccc(Cl)cc1`, for which the inhibition is 21.6% (inactive).

For the compound `Cc1ccc(-n2nc(C)c(/C=N/NC(=O)c3cccs3)c2Cl)cc1`, the inhibition was 18.2% (inactive).

Regarding `O=C1CCC(C(=O)OCC(=O)Nc2ccc(OC(F)F)cc2)=NN1`, the inhibition was 3.76% (inactive).

As to `CCn1nc(C(=O)NNS(=O)(=O)c2cc(/C=C/C(=O)O)cc(OC)c2OC)c2ccccc2c1=O`, the inhibition is 11.8% (inactive).

For `COCc1cc(C)nc2sc3c(=O)n(-c4cccc5ccccc45)nnc3c12`, the inhibition was -2.51% (inactive).

With `Cc1ccc2nc(-c3ccc(Br)cc3)cn2c1`, the inhibition is 91.8% (active).

Turning to `NS(=O)(=O)c1ccc(CNC(=O)c2cc(S(=O)(=O)N3CCOCC3)ccc2N2CCCC2)cc1`, the inhibition is 2.61% (inactive).

Take `CC(=O)Nc1ccc(-c2cn3cccnc3n2)cc1`: the inhibition was 2.85% (inactive).

Regarding `CC(=O)N(C1=C(Cl)C(=O)c2ccccc2C1=O)c1ccc(C(=O)O)cc1`, the inhibition was 120% (active).

For the compound `Cc1ccc(Nc2nc(CSc3nnnn3-c3ccccc3)cc(=O)[nH]2)cc1`, the inhibition is 2.74% (inactive).

In the case of `COc1ccc(OCc2n[nH]c(=S)n2N)cc1`, the inhibition is 71.3% (active).

As to `O=C(NCc1cccc(CNC(=O)Nc2cccc(O)c2)c1)Nc1cccc(O)c1`, the inhibition was 11% (inactive).

For `CCc1ccc(NC(=O)C(=O)NNC(=O)c2cccs2)cc1`, the inhibition was -15.6% (inactive).

For the compound `O=C(Nc1ccc(S(=O)(=O)Nc2nccs2)cc1)c1cccc(S(=O)(=O)N2CCOCC2)c1`, the inhibition is -1.66% (inactive).

On to `CC1=CC(C)(C)Nc2ccc(OC(=O)CN3C(=O)C4CCCCC4C3=O)cc21` (stereo not given), for which the inhibition was 70.6% (active).

Turning to `OCCN1CCN(C(=S)c2ccc(-c3ccccc3)cc2)CC1`, the inhibition was 66.4% (active).

For the compound `O=C(CNC(=O)c1cccs1)N/N=C/c1cccc(Br)c1`, the inhibition was -3.31% (inactive).

Consider `CN(Cc1ccco1)S(=O)(=O)c1nnc(NC(=O)c2ccccc2)s1`, for which the inhibition was 58.2% (inactive).

Take `N#Cc1cnn2cc(CCN3CCOCC3)c(-c3ccc(F)cc3)nc12`: the inhibition was -4.2% (inactive).

Regarding `CC(C)C[C@H](NC(=O)N1CCn2c1nc1ccccc12)C(=O)NC1CC1`, the inhibition is -6.34% (inactive).

On to `Cc1cc(C)c2c(c1)c(C)cc1nnc(SCC(=O)NCc3ccco3)n12`, for which the inhibition was 46.3% (inactive).

Consider `CN(Cc1ccccc1)S(=O)(=O)c1nnc(NC(=O)c2ccccc2F)s1`, for which the inhibition was 27.5% (inactive).

For `CCOC(=O)c1cccc(NC(=O)CCn2nnc3ccccc32)c1`, the inhibition was -9.98% (inactive).

Consider `Oc1[nH]c2ccccc2c1N=Nc1c(F)c(F)c(F)c(F)c1F`, for which the inhibition was 0.03% (inactive).

In the case of `COC(=O)c1sc(=S)n(-c2ccccc2)c1N`, the inhibition was 65.1% (active).

As for `CCCCn1nc(C(=O)Nc2ccc(S(=O)(=O)Nc3ncccn3)cc2)c2ccccc2c1=O`, the inhibition is -8.76% (inactive).

Regarding `CN(C)CCCNC(=S)N1CCN(c2nc(-c3ccccc3)cs2)CC1`, the inhibition was 7.81% (inactive).
